These results are taken from PubChem BioAssay (NCI).

Some test systems named below: DU-145 prostate; K-562 leukemia; MALME-3M melanoma; MDA-MB-231 breast; RXF 393 renal; SF-268 CNS; SF-295 CNS; SF-539 CNS; UACC-257 melanoma; M14 melanoma.
Assay in all cases: NCI-60 one-dose screen, 48 h (100 = growth as untreated, 0 = no growth, -100 = all killed)
Holding throughout (settings): 10 µM

About 83,000 compounds went through this panel and 20% of them were active in at least one assay; those are over-represented in the sample as a whole.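 Negative percent growth values reflect cell death: -40 means 40% of the cells present at the start died, and -100 means all died.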 Values without a mark were called inactive. Active and inactive are the calls of the source. Rule for the calls: active = growth percent below 10; inactive = the rest.

`CN1/C(=C\C(I)C(I)C2=[N+](C)c3ccccc3C2(C)C)C(C)(C)c2ccccc21` (stereo not given): the growth in the test with DU-145 prostate is 25.2%; with K-562 leukemia, 7.4% (active); in the test with MALME-3M melanoma, 10.9%; with MDA-MB-231 breast it was 12.2%; with RXF 393 renal it was 36.3%; in the test with SF-268 CNS, 24%. Moreover, the growth in the test on SF-295 CNS was -18.2% (active); in the test with SF-539 CNS, 18.6%; with UACC-257 melanoma, -11.8% (active); in the test on M14 melanoma it was 20.3%.

For the compound `CCCOCC(O)CNCCN` (stereo not given), the growth in the test with DU-145 prostate is 127%; in the test on K-562 leukemia it was 99.3%; with MALME-3M melanoma it was 106%; in the test with MDA-MB-231 breast, 97.5%; with RXF 393 renal, 110%; in the test with SF-268 CNS it was 113%. Moreover, the growth in the test on SF-295 CNS is 94.2%; in the test with SF-539 CNS, 93.2%; in the test with UACC-257 melanoma, 95.9%; in the test with M14 melanoma it was 109%.

As to `CCN(CC)CCOC(=O)c1ccc(N=Nc2ccc(O)c(OC)c2)cc1`, the growth was 108% in the test on DU-145 prostate; 95.3% in the test on K-562 leukemia; 97% with MALME-3M melanoma; 110% in the test with MDA-MB-231 breast; 89.4% in the test with RXF 393 renal; 94.7% in the test on SF-268 CNS. Also, the growth in the test on SF-295 CNS was 101%; in the test with SF-539 CNS, 96.4%; in the test with UACC-257 melanoma it was 96.5%; in the test on M14 melanoma, 103%.

As to `O=[N+]([O-])c1cc2ncccc2c2ncccc12`, the growth in the test with DU-145 prostate is 89.7%; in the test on K-562 leukemia, 49.3%; in the test with MALME-3M melanoma, 72.8%; with MDA-MB-231 breast, 60.6%; in the test with RXF 393 renal it was 92.4%; in the test with SF-268 CNS it was 91.5%. In addition, the growth is 134% with SF-295 CNS, 93.6% in the test with SF-539 CNS, 90.5% in the test with UACC-257 melanoma and 84.5% with M14 melanoma.

In the case of `COc1cc(-c2cc(-c3cc(OC)c(OC)c(OC)c3)nc3nc(N)[nH]c(=O)c23)ccc1Oc1ccnc2cc(Cl)ccc12`, the growth is 33.9% with DU-145 prostate; 10.6% with K-562 leukemia; 59% in the test on MALME-3M melanoma; 36.7% in the test with MDA-MB-231 breast; -13% (active) in the test on RXF 393 renal; 47.2% with SF-268 CNS. Moreover, the growth in the test with SF-295 CNS was 93.5%; in the test with SF-539 CNS, -59.7% (active); with UACC-257 melanoma, 66.6%; in the test on M14 melanoma, 12.6%.

As to `FC(F)(F)c1ccc(-c2ncc(-c3ccc(C(F)(F)F)cc3)c(NCc3cc(C(F)(F)F)cc(C(F)(F)F)c3)n2)cc1`, the growth was 69.6% in the test with DU-145 prostate; 44.4% in the test on K-562 leukemia; 75.4% with MALME-3M melanoma; 72.5% in the test with MDA-MB-231 breast; 66.6% in the test on RXF 393 renal; 69.3% in the test with SF-268 CNS. The growth with SF-295 CNS was 9.91% (active); in the test on SF-539 CNS it was 86.7%; in the test with UACC-257 melanoma, 87.9%; in the test on M14 melanoma, 73.8%.

`Cc1ccc(S(=O)(=O)Nc2cccc3[nH]c(C(F)(F)F)nc23)cc1`: the growth with DU-145 prostate was 19%; in the test with K-562 leukemia it was 11.6%; in the test on MALME-3M melanoma, 12.7%; in the test with MDA-MB-231 breast it was 31.4%; in the test with RXF 393 renal, 3.7% (active); in the test with SF-268 CNS it was 60%. Besides, the growth in the test on SF-295 CNS is 0.543% (active); with SF-539 CNS it was -11.9% (active); in the test with UACC-257 melanoma it was 43.1%; in the test with M14 melanoma it was 15.2%.

As for `O=C(c1ccccc1)C(Nc1ccccc1)c1ccccc1` (stereo not given), the growth in the test on DU-145 prostate is 100%; with K-562 leukemia it was 90.5%; in the test on MALME-3M melanoma, 90%; in the test with MDA-MB-231 breast, 89.7%; in the test with RXF 393 renal, 103%; in the test with SF-268 CNS, 93.1%. Further, the growth was 90.7% in the test with SF-295 CNS, 96.7% with SF-539 CNS, 93.4% with UACC-257 melanoma and 97.5% in the test on M14 melanoma.

For the compound `COc1ccc(-c2nsc3c2NC(=O)CC3c2cccc(Cl)c2)cc1` (stereo not given), the growth is 23.7% with DU-145 prostate; 10.4% in the test with K-562 leukemia; 26.2% with MALME-3M melanoma; 51.6% with MDA-MB-231 breast; -1.29% (active) with RXF 393 renal; 57.2% in the test with SF-268 CNS. Further, the growth in the test on SF-295 CNS was 5.03% (active); with SF-539 CNS, -14.1% (active); with UACC-257 melanoma it was 45%; with M14 melanoma it was 19.2%.

Take `CS(=O)(=O)Nc1ccc(Nc2c3ccccc3nc3cc(Cl)ccc23)cc1`: the growth is 24.2% in the test with DU-145 prostate; 20.6% in the test on K-562 leukemia; 28.3% in the test on MALME-3M melanoma; 86.5% with MDA-MB-231 breast; 20.9% in the test with RXF 393 renal; 37.6% in the test on SF-268 CNS. Further, the growth in the test with SF-295 CNS is -13.5% (active); in the test with SF-539 CNS, 30.7%; with UACC-257 melanoma, 48%; with M14 melanoma it was 36.6%.

Turning to `C/C(=N\NC(=S)N1CCCC1)c1ccccn1`, the growth in the test on DU-145 prostate is 16.7%; in the test on K-562 leukemia, 7.97% (active); with MALME-3M melanoma it was -8.16% (active); in the test with MDA-MB-231 breast, 27.9%; in the test with RXF 393 renal, 21.5%; in the test with SF-268 CNS, 9.48% (active). The growth with SF-295 CNS was -6.83% (active); in the test on SF-539 CNS, 4.96% (active); in the test with UACC-257 melanoma, -32.4% (active); with M14 melanoma, 6.19% (active).

Take `CCC(O)c1ccc(Br)cc1NC(=O)c1cccc(Cl)c1` (stereo not given): the growth in the test on DU-145 prostate is 27.9%; in the test with K-562 leukemia, 8.78% (active); with MALME-3M melanoma, -3.37% (active); in the test with MDA-MB-231 breast it was -1.69% (active); in the test with RXF 393 renal, 16.3%; in the test on SF-268 CNS, 18.7%. Besides, the growth with SF-295 CNS is 9.43% (active); in the test on SF-539 CNS, 2.67% (active); in the test on UACC-257 melanoma, 7.67% (active); in the test on M14 melanoma it was 0.116% (active).

For `Cc1noc(C)c1-c1ccc2nc(NC(=O)[C@H]3CCN(C#N)C3)cn2c1`, the growth with DU-145 prostate was 89.7%; in the test with K-562 leukemia, 40.5%; in the test on MALME-3M melanoma, 75.6%; in the test on MDA-MB-231 breast, 68.2%; in the test with RXF 393 renal, 83.4%; with SF-268 CNS, 91.3%. The growth with SF-295 CNS was 97%; in the test on SF-539 CNS it was 82.3%; in the test with UACC-257 melanoma it was 82.1%; with M14 melanoma, 77.9%.

Consider `Nc1ccc(Sc2ccc3c4c2cccc4c(=O)n2c4ccccc4nc32)cc1`, for which the growth in the test on DU-145 prostate was 39.3%; in the test on K-562 leukemia, 60.3%; in the test on MALME-3M melanoma it was 34%; with MDA-MB-231 breast, 54.4%; with RXF 393 renal, 72.6%; in the test with SF-268 CNS, 59.4%. Further, the growth in the test with SF-295 CNS is 12%; in the test with SF-539 CNS it was 48.5%; in the test with UACC-257 melanoma, 71%; with M14 melanoma, 45.4%.
